Source: PubChem BioAssay
Activity calls are given as the source filed them. Unless noted, no rule for the calls is given here.

Assays:
[1] = A549 cell viability effects, profiling panel, calcein-AM fluorescence, 48 h, basal (AID 1162); conditions: higher = more signal; also: test concentration not given here
[2] = adipocyte viability effects, profiling panel, cell-based, 3T3-L1 adipocytes, calcein-AM fluorescence, 48 h, basal (AID 1163); conditions: 3T3-L1 adipocytes viability, higher = more signal; also: test concentration not given here
[3] = HepG2 cell viability effects, profiling panel, calcein-AM fluorescence, 48 h, basal (AID 1164); conditions: higher = more signal; also: test concentration not given here
[4] = MM1S cell viability effects, profiling panel, calcein-AM fluorescence, 48 h, basal (AID 1165); conditions: higher = more signal;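 also: viability of MM1S multiple myeloma cells under basal unstimulated conditions; test concentration not given here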
[5] = basal RPMI8226 viability, no added stimulus, profiling panel, cell-based, calcein-AM fluorescence, 48 h, PK04 Diversity Set (AID 1166); conditions: RPMI8226 myeloma viability, higher = more signal;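 also: cells grown under basal conditions without added stimulus; test concentration not given here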
[6] = basal HepG2 mitochondrial membrane potential changes, profiling panel, cell-based, JC-1 fluorescence, 24 h, 100 nL compound (AID 1167); conditions: higher = more signal; also: test concentration not given here
[7] = basal 3T3-L1 adipocyte mitochondrial potential changes, profiling panel, cell-based, JC-1 fluorescence, 3T3-L1 adipocytes, 24 h, 100 nL compound (AID 1168); conditions: JC-1 mitochondrial fluorescence, higher = more signal, called active from +8 up or from −8 down; also: test concentration not given here
[8] = basal RPMI8226 mitochondrial membrane potential changes, profiling panel, cell-based, JC-1 fluorescence, 24 h, 100 nL compound (AID 1169); conditions: RPMI8226 myeloma, JC-1 mitochondrial potential fluorescence, higher = more signal; also: test concentration not given here
[9] = basal MM1S mitochondrial membrane potential changes, profiling panel, cell-based, JC-1 fluorescence, 24 h, 100 nL compound (AID 1170); conditions: higher = more signal; also: test concentration not given here
[10] = A549 lung cancer cell viability effects, profiling panel, resazurin fluorescence, 24 h, PK04 Diversity Set (AID 1171); conditions: higher = more signal, called active from +8 up or from −8 down; also: test concentration not given here
[11] = HepG2 liver cancer cell viability effects, profiling panel, resazurin fluorescence, 24 h, PK04 Diversity Set (AID 1172); conditions: higher = more signal; also: test concentration not given here
[12] = basal S. cerevisiae growth modulation, no modifier, primary screen, OD600, strain BY4716, 24 h, basal condition (AID 1173); conditions: OD600, 24 h, higher = more signal, called active from +8 up or from −8 down
[13] = MM1S myeloma cell viability, profiling panel, resazurin fluorescence, basal, 24 h, PK04 Diversity Set (AID 1174); conditions: higher = more signal, called active from +8 up or from −8 down;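 also: MM1S multiple myeloma cell line; test concentration not given here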
[14] = target: Dihydroorotate dehydrogenase (quinone), mitochondrial (Plasmodium falciparum (isolate 3D7)) (UniProt Q08210); test: PfDHODH enzyme inhibitors, primary screen, biochemical, C-terminal His tag, absorbance 600 nm (AID 1175); conditions: DCIP absorbance 600 nm, higher = more signal, called active from +8 up or from −8 down;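 also: recombinant parasite enzyme with a five histidine tag at its C terminus; test concentration not given here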
Chain of Dihydroorotate dehydrogenase (quinone), mitochondrial (Plasmodium falciparum (isolate 3D7)) (Q08210 whole entry, looked up): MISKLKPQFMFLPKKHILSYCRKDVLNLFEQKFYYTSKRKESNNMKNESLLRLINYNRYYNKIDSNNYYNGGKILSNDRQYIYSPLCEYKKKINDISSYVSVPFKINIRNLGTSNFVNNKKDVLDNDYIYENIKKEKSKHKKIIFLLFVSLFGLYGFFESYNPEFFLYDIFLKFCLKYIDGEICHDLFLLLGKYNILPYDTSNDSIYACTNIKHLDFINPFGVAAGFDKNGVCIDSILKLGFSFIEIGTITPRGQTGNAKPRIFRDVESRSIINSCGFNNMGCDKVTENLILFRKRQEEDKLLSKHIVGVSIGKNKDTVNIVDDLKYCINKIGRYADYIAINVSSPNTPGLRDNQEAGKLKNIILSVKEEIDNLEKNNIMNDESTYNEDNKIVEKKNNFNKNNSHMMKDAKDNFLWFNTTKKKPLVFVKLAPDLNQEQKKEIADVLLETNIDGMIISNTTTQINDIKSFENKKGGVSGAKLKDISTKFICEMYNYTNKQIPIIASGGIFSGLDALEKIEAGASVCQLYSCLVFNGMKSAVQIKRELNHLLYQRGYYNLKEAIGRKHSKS

[15] = P. aeruginosa biofilm formation inhibitors, primary screen, strain PAO1, LB-PBS medium, absorbance 600 nm (AID 1176); also: test concentration not given here; conditions: P. aeruginosa PAO1 growth/biofilm, A600, 12 h; higher = more signal
[16] = S. cerevisiae RM11-1a growth modifiers, primary screen, strain RM11-1a, OD600, basal, 24 h (AID 1177); conditions: OD600, 24 h, higher = more signal, called active from +8 up or from −8 down;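 also: cultures grown under basal conditions with no added stressor; test concentration not given here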
[17] = E. coli acrAB mutant growth effects, primary screen, E. coli filamentation inducers, strain DRC39, OD650, 24 h (AID 1178); conditions: higher = more signal, called active from +8 up or from −8 down;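 also: growth measured as culture turbidity by optical density at 650 nm; test concentration not given here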
[18] = E. coli acrAB mutant growth effects, primary screen, E. coli filamentation inducers, strain DRC39, OD650, 48 h (AID 1179);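 also: screen aims at cell division blockers that make cells filament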; conditions: E. coli DRC39 delta-acrAB growth, higher = more signal, called active from +8 up or from −8 down
[19] = RPMI8226 myeloma cell viability, profiling panel, resazurin fluorescence, basal, 24 h, PK04 Diversity Set (AID 1180); conditions: higher = more signal;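 also: RPMI8826 multiple myeloma cell line at 5000 cells per well; test concentration not given here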
[20] = target: E3 ubiquitin-protein ligase XIAP (Homo sapiens) (UniProt P98170); test: XIAP binders, primary screen, biophysical, small-molecule microarray, fluorescence 635 nm (AID 1181); conditions: small-molecule microarray binding, higher = more signal;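 also: score merges 667 nm emission and signal to noise over triplicate slides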
Chain of E3 ubiquitin-protein ligase XIAP (Homo sapiens) (P98170 whole entry, looked up): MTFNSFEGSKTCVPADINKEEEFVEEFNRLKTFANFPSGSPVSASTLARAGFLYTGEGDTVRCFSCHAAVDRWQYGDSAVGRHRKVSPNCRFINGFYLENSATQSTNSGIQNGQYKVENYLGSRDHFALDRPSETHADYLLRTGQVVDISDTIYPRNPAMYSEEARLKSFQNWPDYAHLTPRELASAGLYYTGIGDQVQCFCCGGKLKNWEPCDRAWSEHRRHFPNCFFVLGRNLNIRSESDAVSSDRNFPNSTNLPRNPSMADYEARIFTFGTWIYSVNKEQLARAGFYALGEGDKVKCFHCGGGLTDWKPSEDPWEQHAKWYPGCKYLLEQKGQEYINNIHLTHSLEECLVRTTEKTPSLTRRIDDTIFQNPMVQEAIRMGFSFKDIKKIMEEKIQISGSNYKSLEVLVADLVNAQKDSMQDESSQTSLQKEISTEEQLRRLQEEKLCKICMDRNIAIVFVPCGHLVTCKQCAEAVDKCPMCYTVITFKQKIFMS

Structure (SMILES)	z-score [1]	z-score [2]	z-score [3]	z-score [4]	z-score [5]	z-score [6]	z-score [7]	z-score [8]	z-score [9]	z-score [10]	z-score [11]	z-score [12]	z-score [13]	composite z-score [14]	z-score [15]	z-score [16]	z-score [17]	z-score [18]	z-score [19]	composite z-score [20]
O=C1CCCC=C1C(O)CCCCBr (stereo not given)	-1.75	0.593	-4.6	-3.52	-3.71	-0.504	0.482 (inactive)	-0.967	-3.04	-2.06 (inactive)	-1.4	-17.6 (active)	-8.08 (active)	-1.39 (inactive)	1.43 (inactive)	-2.66 (inactive)	0.48 (inactive)	0.557 (inactive)	-4.3	-0.193
CC(C)CON=C1C[C@@H](O)[C@@H](O)[C@@H]2[C@@H]3C(=O)N(C4CCCCC4)C(=O)[C@@H]3CC[C@H]12	0.325	0.274	0.232	0.768	-0.909	-0.357	0.0297 (inactive)	0.0139	-0.0788	-0.318 (inactive)	-0.451	-0.197 (inactive)	-0.143 (inactive)	0.603 (inactive)	-0.118 (inactive)	-0.207 (inactive)	-0.651 (inactive)	0.272 (inactive)	-0.365	0.224
CO[C@@H]1COC(=O)CC=C[C@@H](C)[C@@H]2C=C[C@H](O)[C@@H](COC(=O)CC=C[C@H]1C)O2	1.26	0.392	0.764	0.425	0.448	0.598	0.967 (inactive)	-0.31	0.658	0.0324 (inactive)	0.807	-1.65 (inactive)	0.992 (inactive)	-0.0239 (inactive)	0.765 (inactive)	-0.72 (inactive)	0.619 (inactive)	0.799 (inactive)	0.366	0.0177
CCCCC#C[C@@H]1C=C[C@H](Oc2cc(OC)c(OC)c(OC)c2)[C@@H](COC(=O)OCC)O1	1.75	-0.931	0.928	-2.65	-1.86	-0.163	0.841 (inactive)	0.23	-0.254	-0.108 (inactive)	-0.826	-0.535 (inactive)	-1.03 (inactive)	-1.48 (inactive)	0.806 (inactive)	0.628 (inactive)	1.02 (inactive)	0.751 (inactive)	-0.65	-0.113
Cc1cc2c(nc1C)CCCCN2CC(C)ON=C1[C@H]2CCn3c(=O)n(-c4ccccc4)c(=O)n3[C@H]2[C@H](O)[C@@H]2O[C@H]12 (stereo not given in full)	-0.333	-0.0663	0.305	-0.767	-1.21	-0.439	-0.521 (inactive)	0.407	-0.974	-1.53 (inactive)	-1.22	-0.683 (inactive)	-3.13 (inactive)	-0.498 (inactive)	-0.525 (inactive)	0.722 (inactive)	0.588 (inactive)	1.2 (inactive)	-0.459	-0.327
CCN1C(=O)[C@H]2[C@H]3[C@H](O)[C@H](O)CC(=NOCC(C)C)[C@@H]3CC[C@H]2C1=O	-0.556	-0.0239	-0.308	-0.181	0.922	-0.501	-0.769 (inactive)	0.788	0.0483	-0.0226 (inactive)	0.424	-0.18 (inactive)	-0.243 (inactive)	-0.423 (inactive)	0.99 (inactive)	-0.589 (inactive)	-0.556 (inactive)	-1.86 (inactive)	0.279	-0.0696
CCOC(=O)[C@H](CC(C)C)NC(=O)CCC1CC(OC(=O)NCCc2ccc(F)cc2)CC2(CCCC(COC(=O)NCC(c3ccccc3)c3ccccc3)O2)O1 (stereo not given in full)	0.0775	0.0775	-0.912	-0.325	0.497	-0.898	-0.516 (inactive)	0.872	-0.019	0.171 (inactive)	0.184	-0.227 (inactive)	-0.345 (inactive)	0.0649 (inactive)	0.013 (inactive)	0.126 (inactive)	0.113 (inactive)	-1.1 (inactive)	0.465	-0.0994
C#CCCCON=C1C[C@@H](O)[C@@H](O)[C@@H]2[C@@H]3C(=O)N(c4ccc(F)cc4F)C(=O)[C@@H]3CC[C@H]12	1.14	-0.0377	-0.123	0.324	0.116	0.769	-0.229 (inactive)	-0.0797	-1.25	0.705 (inactive)	0.63	-0.98 (inactive)	0.475 (inactive)	-0.31 (inactive)	0.577 (inactive)	-1.67 (inactive)	0.335 (inactive)	0.537 (inactive)	0.817	0.199
CC(CCN1CCCc2nc(C)c(C)cc21)=NOC(C)CN1CCCCc2nc(C)c(C)cc21 (stereo not given)	-0.37	-0.219	-0.508	-0.675	-0.388	1.83	-1.86 (inactive)	0.264	0.547	-0.0774 (inactive)	-0.0007	1.38 (inactive)	-0.221 (inactive)	0.131 (inactive)	1.3 (inactive)	1.02 (inactive)	0.315 (inactive)	-0.554 (inactive)	0.347	0.593
